# In the supplement of paper PMC10037445:
# Values joined by “and” are separate entries in the source; they are usually repeats but may differ in a detail not shown here. Equal values may be shown once. In all, about 2,900 compounds were measured (“NF-kB SEAP reporter activity, fold change vs agonist alone”: median about 0.99, highest 2% from about 2.6 on). This is one part of a sample in which the highest values are shown more often than they occur.
# Key:
# RAW-Dual [1] = assay: NF-kB SEAP reporter activity, fold change vs agonist alone; cytotoxicity flag (confluency mask): not cytotoxic; higher = enhanced NF-kB activity
# In short: (§1)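 Reporter activity is given as fold change relative to agonist-alone wells. To measure it, 50 nL of library stock was pin-tooled onto RAW-Dual macrophages (50,000 cells/well, DMEM, 384-well plates), a PRR agonist followed 1 h later, and cells stayed at 37 °C, 5% CO2. Twenty hours on, supernatant was assayed for IRF (QuantiLuc luminescence) and NF-κB (QuantiBlue, 620 nm absorbance), and wells under 70% of agonist-control IncuCyte confluency in both mask sets were marked cytotoxic.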
# RAW-Dual [2] = assay: NF-kB SEAP reporter activity, fold change vs agonist alone; higher = enhanced NF-kB activity
# In short: as §1
# RAW-Dual [3] = assay: NF-kB SEAP reporter activity, fold change vs agonist alone; cytotoxicity flag (confluency mask): cytotoxic (confluency <70% of control); higher = enhanced NF-kB activity
# In short: as §1
# [4] = agonist: ODN 1826 (TLR9) 0.5 ug/mL
# [5] = agonist: Pam2CSK4 (TLR2/6) 0.1 ug/mL
# [6] = agonist: Pam3CSK4 (TLR2/1) 0.1 ug/mL
# [7] = library stock concentration (final ~1000-fold dilution): 10 mM, cytotoxicity flag (confluency mask): not cytotoxic, agonist: Imiquimod (TLR7) […]
# [8] = library stock concentration (final ~1000-fold dilution): 10 mM, cytotoxicity flag (confluency mask): not cytotoxic, agonist: MPLA (TLR4) […]
smiles,measurement,setting,value
CCn1cc(C(=O)O)c(=O)c2c(N)c(F)c(NC3CCCCC3)cc21 (library stock concentration (final ~1000-fold dilution): 10 mM),NF-kB SEAP reporter activity,RAW-Dual [1]; agonist: LPS (TLR4) 0.1 ug/mL,4.89
same,NF-kB SEAP reporter activity,RAW-Dual [1]; [4],2.9
same,NF-kB SEAP reporter activity,RAW-Dual [1]; [5],1.85
same,NF-kB SEAP reporter activity,RAW-Dual [1]; [6],3.32
CCn1cc(C(=O)O)c(=O)c2cc(F)c(N3CCN(C)CC3)cc21.CS(=O)(=O)O,NF-kB SEAP reporter activity,RAW-Dual [2]; [7],0.916
same,NF-kB SEAP reporter activity,RAW-Dual [2]; [8],0.878
O=C1C2C3CCC(C3)C2C(=O)N1CC1CCCCC1CN1CCN(c2nsc3ccccc23)CC1 (stereo unspecified),NF-kB SEAP reporter activity,RAW-Dual [2]; [7],0.878
same,NF-kB SEAP reporter activity,RAW-Dual [2]; [8],1.06
O=C1C2C3CCC(C3)C2C(=O)N1CC1CCCCC1CN1CCN(c2nsc3ccccc23)CC1 (stereo unspecified) (library stock concentration (final ~1000-fold dilution): 10 mM),NF-kB SEAP reporter activity,RAW-Dual [1]; agonist: LPS (TLR4) 0.1 ug/mL,0.728
same,NF-kB SEAP reporter activity,RAW-Dual [1]; [4],0.931
same,NF-kB SEAP reporter activity,RAW-Dual [1]; [5],0.983
same,NF-kB SEAP reporter activity,RAW-Dual [1]; [6],1.07
O=C(Nc1ccc([N+](=O)[O-])cc1Cl)c1cc(Cl)ccc1O,NF-kB SEAP reporter activity,RAW-Dual [2]; [7],1
same,NF-kB SEAP reporter activity,RAW-Dual [2]; [8],1.05
Cl.NCCOc1ccc(Cl)cc1C(=O)Nc1ccc([N+](=O)[O-])cc1Cl,NF-kB SEAP reporter activity,RAW-Dual [2]; [7],1.31
same,NF-kB SEAP reporter activity,RAW-Dual [2]; [8],0.949
O=C(Nc1cc(C(F)(F)F)ccc1C(F)(F)F)c1cc(Br)ccc1O (library stock concentration (final ~1000-fold dilution): 10 mM),NF-kB SEAP reporter activity,RAW-Dual [3]; agonist: LPS (TLR4) 0.1 ug/mL,2.68
same,NF-kB SEAP reporter activity,RAW-Dual [3]; [4],1.82
same,NF-kB SEAP reporter activity,RAW-Dual [3]; [5],0.573
same,NF-kB SEAP reporter activity,RAW-Dual [3]; [6],0.839
Cl.Nc1ccc(Cl)cc1C(=O)C(F)(F)F (library stock concentration (final ~1000-fold dilution): 10 mM),NF-kB SEAP reporter activity,RAW-Dual [1]; agonist: LPS (TLR4) 0.1 ug/mL,1.2
same,NF-kB SEAP reporter activity,RAW-Dual [1]; [4],1.04
same,NF-kB SEAP reporter activity,RAW-Dual [1]; [5],1.01
same,NF-kB SEAP reporter activity,RAW-Dual [1]; [6],0.971
O=C(Nc1cc(C(F)(F)F)cc(C(F)(F)F)c1)c1cc(Cl)ccc1O (library stock concentration (final ~1000-fold dilution): 10 mM),NF-kB SEAP reporter activity,RAW-Dual [3]; agonist: LPS (TLR4) 0.1 ug/mL,4.53 and 3.94
same,NF-kB SEAP reporter activity,RAW-Dual [3]; [4],1.84 and 1.74
same,NF-kB SEAP reporter activity,RAW-Dual [3]; [5],1.25 and 1.03
same,NF-kB SEAP reporter activity,RAW-Dual [3]; [6],1.99 and 1.13
Cl.Nc1ccc(Cl)cc1C(=O)C(F)(F)F,NF-kB SEAP reporter activity,RAW-Dual [2]; [8],1.24
O=C(Nc1ccncc1)c1cc([N+](=O)[O-])ccc1Cl (library stock concentration (final ~1000-fold dilution): 10 mM),NF-kB SEAP reporter activity,RAW-Dual [1]; agonist: LPS (TLR4) 0.1 ug/mL,0.801
same,NF-kB SEAP reporter activity,RAW-Dual [1]; [4],0.584
same,NF-kB SEAP reporter activity,RAW-Dual [1]; [5],0.853
same,NF-kB SEAP reporter activity,RAW-Dual [1]; [6],0.69
CC(ONC(=O)c1cc(C(F)(F)F)cc(C(F)(F)F)c1)C(=O)Nc1ccc(Cl)cc1 (stereo unspecified),NF-kB SEAP reporter activity,RAW-Dual [2]; [7],0.98
same,NF-kB SEAP reporter activity,RAW-Dual [2]; [8],1.4
Cc1oncc1C(=O)Nc1ccc(C(F)(F)F)cc1 (library stock concentration (final ~1000-fold dilution): 10 mM),NF-kB SEAP reporter activity,RAW-Dual [1]; agonist: LPS (TLR4) 0.1 ug/mL,0.926
same,NF-kB SEAP reporter activity,RAW-Dual [1]; [4],1.24
same,NF-kB SEAP reporter activity,RAW-Dual [1]; [5],0.908
same,NF-kB SEAP reporter activity,RAW-Dual [1]; [6],1.07
O=C(Nc1cc(C(F)(F)F)ccc1C(F)(F)F)c1cc(Br)ccc1O,NF-kB SEAP reporter activity,"RAW-Dual [2]; library stock concentration (final ~1000-fold dilution): 10 mM, cytotoxicity flag (confluency mask): cytotoxic (confluency <70% of control), agonist: Imiquimod (TLR7) […]",0.255
same,NF-kB SEAP reporter activity,"RAW-Dual [2]; library stock concentration (final ~1000-fold dilution): 10 mM, cytotoxicity flag (confluency mask): cytotoxic (confluency <70% of control), agonist: MPLA (TLR4) […]",2.3
O=C(Nc1ccc([N+](=O)[O-])cc1Cl)c1cc(Cl)ccc1O (library stock concentration (final ~1000-fold dilution): 10 mM),NF-kB SEAP reporter activity,RAW-Dual [1]; agonist: LPS (TLR4) 0.1 ug/mL,6.96
same,NF-kB SEAP reporter activity,RAW-Dual [1]; [4],0.713
same,NF-kB SEAP reporter activity,RAW-Dual [1]; [5],0.379
same,NF-kB SEAP reporter activity,RAW-Dual [1]; [6],0.527
O=C(Nc1ccncc1)c1cc([N+](=O)[O-])ccc1Cl,NF-kB SEAP reporter activity,RAW-Dual [2]; [7],0.837
same,NF-kB SEAP reporter activity,RAW-Dual [2]; [8],0.684
Cl.NCCOc1ccc(Cl)cc1C(=O)Nc1ccc([N+](=O)[O-])cc1Cl (library stock concentration (final ~1000-fold dilution): 10 mM),NF-kB SEAP reporter activity,RAW-Dual [1]; agonist: LPS (TLR4) 0.1 ug/mL,1.29
same,NF-kB SEAP reporter activity,RAW-Dual [1]; [4],0.59
same,NF-kB SEAP reporter activity,RAW-Dual [1]; [5],0.918
same,NF-kB SEAP reporter activity,RAW-Dual [1]; [6],0.91
Cc1oncc1C(=O)Nc1ccc(C(F)(F)F)cc1,NF-kB SEAP reporter activity,RAW-Dual [2]; [7],1.24
same,NF-kB SEAP reporter activity,RAW-Dual [2]; [8],1.15
O=C(Nc1cc(C(F)(F)F)ccc1N1CCCCC1)c1ccncc1 (library stock concentration (final ~1000-fold dilution): 10 mM),NF-kB SEAP reporter activity,RAW-Dual [1]; agonist: LPS (TLR4) 0.1 ug/mL,0.802
same,NF-kB SEAP reporter activity,RAW-Dual [1]; [4],0.875
same,NF-kB SEAP reporter activity,RAW-Dual [1]; [5],0.764
same,NF-kB SEAP reporter activity,RAW-Dual [1]; [6],0.771
CC(ONC(=O)c1cc(C(F)(F)F)cc(C(F)(F)F)c1)C(=O)Nc1ccc(Cl)cc1 (stereo unspecified) (library stock concentration (final ~1000-fold dilution): 10 mM),NF-kB SEAP reporter activity,RAW-Dual [1]; agonist: LPS (TLR4) 0.1 ug/mL,1.45
same,NF-kB SEAP reporter activity,RAW-Dual [1]; [4],0.913
same,NF-kB SEAP reporter activity,RAW-Dual [1]; [5],0.239
same,NF-kB SEAP reporter activity,RAW-Dual [1]; [6],0.6
O=C(Nc1cc(C(F)(F)F)ccc1N1CCCCC1)c1ccncc1,NF-kB SEAP reporter activity,RAW-Dual [2]; [7],0.957
same,NF-kB SEAP reporter activity,RAW-Dual [2]; [8],1.01
Cc1c(-c2ccc(C(N)=O)c3[nH]c4cc(C(C)(C)O)ccc4c23)cccc1-n1cnc2ccccc2c1=O,NF-kB SEAP reporter activity,RAW-Dual [2]; [7],1.76
same,NF-kB SEAP reporter activity,RAW-Dual [2]; [8],1.37
Cc1c(-c2ccc(C(N)=O)c3[nH]c4cc(C(C)(C)O)ccc4c23)cccc1-n1cnc2ccccc2c1=O (library stock concentration (final ~1000-fold dilution): 10 mM),NF-kB SEAP reporter activity,RAW-Dual [1]; agonist: LPS (TLR4) 0.1 ug/mL,1.25
same,NF-kB SEAP reporter activity,RAW-Dual [1]; [4],1.1
same,NF-kB SEAP reporter activity,RAW-Dual [1]; [5],0.537
same,NF-kB SEAP reporter activity,RAW-Dual [1]; [6],0.833
CC(O)C1C(=O)N2C(C(=O)O)=C(SCCNC=N)CC12.O (stereo unspecified),NF-kB SEAP reporter activity,"RAW-Dual [2]; library stock concentration (final ~1000-fold dilution): 10 mM water, cytotoxicity flag (confluency mask): not cytotoxic, agonist: Imiquimod (TLR7) […]",0.896
same,NF-kB SEAP reporter activity,"RAW-Dual [2]; library stock concentration (final ~1000-fold dilution): 10 mM water, cytotoxicity flag (confluency mask): not cytotoxic, agonist: MPLA (TLR4) […]",1.02
CC(O)C1C(=O)N2C(C(=O)O)=C(SCCNC=N)CC12.O (stereo unspecified) (library stock concentration (final ~1000-fold dilution): 10 mM water),NF-kB SEAP reporter activity,RAW-Dual [1]; agonist: LPS (TLR4) 0.1 ug/mL,1.41
same,NF-kB SEAP reporter activity,RAW-Dual [1]; [4],1.16
same,NF-kB SEAP reporter activity,RAW-Dual [1]; [5],1.23
same,NF-kB SEAP reporter activity,RAW-Dual [1]; [6],1.07
CCCn1c(NC(=O)c2cccc(C(N)=O)c2)nc2ccccc21,NF-kB SEAP reporter activity,RAW-Dual [2]; [7],0.36
same,NF-kB SEAP reporter activity,RAW-Dual [2]; [8],0.54
CCCn1c(NC(=O)c2cccc(C(N)=O)c2)nc2ccccc21 (library stock concentration (final ~1000-fold dilution): 10 mM),NF-kB SEAP reporter activity,RAW-Dual [1]; agonist: LPS (TLR4) 0.1 ug/mL,0.482
same,NF-kB SEAP reporter activity,RAW-Dual [1]; [4],0.333
same,NF-kB SEAP reporter activity,RAW-Dual [1]; [5],0.143
same,NF-kB SEAP reporter activity,RAW-Dual [1]; [6],0.205
